The text below walks through data of PubChem BioAssay (Tox21).

Test [1] in a line: qHTS assay to identify small molecule antagonists of the estrogen receptor alpha (ER-alpha) signaling pathway using the BG1 cell line in the presence of 0.1 nM 17-beta-estradiol - cell viability counter screen (AID 1259241). Further: nearly all actives have a fitted effect of over 40% in size. Further: potency means the concentration at half of the fitted maximal effect. An outline of the steps:
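CellTiter-Fluor read (30 min, 37C) on ER-alpha/ERE-luc VM7Luc4E2 cells; 22 hr compound treatment; agonist 0.1 nM E2 final; same-well multiplex.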

The nature of test [2]: qHTS assay to identify small molecule antagonists of the androgen receptor (AR) signaling pathway using the MDA cell line in the presence of 0.5 nM R1881 - cell viability counter screen (AID 1259242). Further: nearly all actives have a fitted effect of over 45% in size. Further: potency means the concentration at half of the fitted maximal effect. The method, boiled down:
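R1881 at 0.5 nM final stimulated MDA-kb2 cells during 16 hr compound treatment at 37C. Cytotoxicity read: CellTiter-Fluor fluorescence after 30 min.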

The target in test [3] is Estrogen receptor (Homo sapiens) (UniProt P03372). As to the kind of experiment: qHTS assay to identify small molecule antagonists of the estrogen receptor alpha (ER-alpha) signaling pathway using the BG1 cell line in the presence of 0.1 nM 17-beta-estradiol (AID 1259244). Further: nearly all actives have a fitted effect of over 50% in size. Further: potency means the concentration at half of the fitted maximal effect. An outline of the steps:
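VM7Luc4E2; 4xERE-luciferase; 0.1 nM E2 final; 22 h co-incubation, 37C; ONE-Glo luminescence after 30 min at room temperature.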
For orientation: qHTS replaces the single test concentration by a dilution series.

Test [4] is described as follows: qHTS assay to identify small molecule HDAC inhibitors (AID 1259364). Further: potency means the concentration at half of the fitted maximal effect.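 Further: wild-type HCT-116 cells with endogenous class I/II HDAC activity; nearly all actives have a fitted effect of over 45% in size.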 The method, boiled down: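 Relative class I and II HDAC activity is taken from the luminogenic signal in HCT-116 cells, with compound exposure 2 hr and reagent development 30 min at room temperature.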
The nature of test [5]: qHTS assay to identify small molecule HDAC inhibitors - cell viability counter screen (AID 1259365). Further: series mostly up to about 92 µM; nearly all actives have a fitted effect of over 50% in size. The method, boiled down:
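To flag cytotoxic hits, 1,500 wild-type HCT-116 cells per well, plated the day before, receive test compounds for 2hr at 37 C before CellTiter-Glo reagent and a luminescence read.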

A short description of test [6]: qHTS assay to identify small molecule antagonists of the sonic hedgehog signaling (Shh) pathway - cell viability counter screen (AID 1259367). Further: nearly all actives have a fitted effect of over 55% in size. Further: potency means the concentration at half of the fitted maximal effect. The method, boiled down: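 Cells: 3T3 Gli1-Luc, 2,000/well, 4 hr pre-incubation. Compounds in DMSO, then conditioned medium. Incubation 24 hr, 37C, 5% CO2. CellTiter-Fluor at 23 hr, 1 hr, fluorescence.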
The nature of test [7]: qHTS assay to identify small molecule agonists of the sonic hedgehog signaling (Shh) pathway (AID 1259368; calls by dose curve;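 further: NIH/3T3-derived 3T3Gli1-Luc cells carrying a stable Gli1-driven firefly luciferase reporter; series mostly up to about 92 µM; nearly all actives have a fitted effect of over 15% in size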). The method, boiled down:
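Mouse fibroblast (NIH/3T3) reporter cells with stably integrated Gli1-Luc were treated 24 hr with compound; firefly luciferase luminescence served as the read-out.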

Test [8] concerns the target Androgen receptor (Homo sapiens) (UniProt P10275). As to the kind of experiment: qHTS assay to identify small molecule antagonists of the androgen receptor (AR) signaling pathway using the MDA cell line in the presence of 0.5 nM R1881 (AID 1259243). Further: nearly all actives have a fitted effect of over 50% in size. The method, boiled down:
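We exposed MDA-kb2 cells to compounds under 0.5 nM R1881 stimulation for 16 hr at 37C and quantified MMTV-driven luciferase by luminescence.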

Test [9] is described as follows: qHTS assay to identify small molecule agonists of the sonic hedgehog signaling (Shh) pathway - cell viability counter screen (AID 1259366). Further: nearly all actives have a fitted effect of over 50% in size. Further: potency means the concentration at half of the fitted maximal effect. An outline of the steps:
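Fluorescence from CellTiter-Fluor reports live cells in this counter screen. NIH/3T3-derived Gli1-Luc reporter cells receive test compounds for 24hr at 37C; reagent goes in at 23hr.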

The nature of test [10]: qHTS assay to identify small molecule phospholipidosis (PLD) inducers (AID 1259344; active means well fitted curve in the direction sought with a large enough effect; an effect the other way counts as inactive or inconclusive). An outline of the steps:
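Phospholipidosis is scored by imaging LipidTOX-stained pits in HepG2 cells exposed to compound for 24 h at 37 C; pit counts and integrated intensities per well and per cell serve as outputs.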

Where “and” joins values, the source holds several entries; their conditions need not be identical. Equal values may be shown once. Results filed as inconclusive are left out. The source holds several records for some structures; these can differ, active in one and inactive in another. Calls of active or inactive are those of the source. Unless noted, the call rests on the fitted dose curve; in most records, active means well fitted curve in the direction sought with a large enough effect in the repeat runs; inconclusive means weak or mixed curves; inactive means no such curve, though single readings can be large; an effect the other way counts as inactive or inconclusive.

Chain of Androgen receptor (Homo sapiens) (P10275 whole entry, looked up): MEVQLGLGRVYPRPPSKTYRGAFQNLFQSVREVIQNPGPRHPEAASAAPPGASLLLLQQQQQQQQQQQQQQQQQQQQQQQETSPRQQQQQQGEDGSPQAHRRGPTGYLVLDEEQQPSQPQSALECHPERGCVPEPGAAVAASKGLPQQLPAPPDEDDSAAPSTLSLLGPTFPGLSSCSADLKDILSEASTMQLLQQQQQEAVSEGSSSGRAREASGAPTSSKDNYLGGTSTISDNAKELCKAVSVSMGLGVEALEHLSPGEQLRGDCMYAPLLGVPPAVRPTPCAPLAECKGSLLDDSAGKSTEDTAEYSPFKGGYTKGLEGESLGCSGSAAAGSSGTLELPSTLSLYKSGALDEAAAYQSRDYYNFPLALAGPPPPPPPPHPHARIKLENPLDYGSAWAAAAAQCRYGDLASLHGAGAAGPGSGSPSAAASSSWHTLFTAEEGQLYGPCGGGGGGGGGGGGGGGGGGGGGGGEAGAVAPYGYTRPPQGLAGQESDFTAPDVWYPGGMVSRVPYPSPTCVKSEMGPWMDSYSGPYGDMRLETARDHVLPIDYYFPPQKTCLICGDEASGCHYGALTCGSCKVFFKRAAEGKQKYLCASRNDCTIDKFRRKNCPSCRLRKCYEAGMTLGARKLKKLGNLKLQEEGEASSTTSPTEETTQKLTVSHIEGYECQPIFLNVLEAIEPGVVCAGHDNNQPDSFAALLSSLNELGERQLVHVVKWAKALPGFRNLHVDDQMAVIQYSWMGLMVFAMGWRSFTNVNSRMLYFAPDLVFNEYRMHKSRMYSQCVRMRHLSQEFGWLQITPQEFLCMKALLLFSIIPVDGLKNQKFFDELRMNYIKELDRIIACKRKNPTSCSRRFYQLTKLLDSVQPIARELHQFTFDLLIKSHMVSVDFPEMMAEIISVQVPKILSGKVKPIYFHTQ
Chain of Estrogen receptor (Homo sapiens) (P03372 whole entry, looked up): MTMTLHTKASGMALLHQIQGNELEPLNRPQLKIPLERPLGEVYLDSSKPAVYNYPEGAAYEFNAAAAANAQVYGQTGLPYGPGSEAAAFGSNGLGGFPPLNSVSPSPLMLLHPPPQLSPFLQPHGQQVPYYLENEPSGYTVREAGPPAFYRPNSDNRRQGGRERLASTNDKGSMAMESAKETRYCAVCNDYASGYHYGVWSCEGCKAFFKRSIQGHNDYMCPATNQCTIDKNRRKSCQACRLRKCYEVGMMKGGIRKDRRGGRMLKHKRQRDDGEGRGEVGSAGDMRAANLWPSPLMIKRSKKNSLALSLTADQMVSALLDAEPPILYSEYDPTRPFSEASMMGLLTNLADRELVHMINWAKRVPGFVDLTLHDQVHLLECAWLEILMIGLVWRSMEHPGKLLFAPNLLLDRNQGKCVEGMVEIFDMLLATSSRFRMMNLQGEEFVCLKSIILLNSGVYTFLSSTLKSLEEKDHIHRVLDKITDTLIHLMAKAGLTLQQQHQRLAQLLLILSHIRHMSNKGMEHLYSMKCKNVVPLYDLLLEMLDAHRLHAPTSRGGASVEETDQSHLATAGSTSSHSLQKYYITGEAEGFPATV

`O=S(=O)(O)c1ccc(O)cc1`: the Potency result in test [1], in [2], in test [3], in [4], in test [6] and in [7] was “inactive” throughout. The compound was classed as inactive in test [5].
As to `OCCO`, the Potency entry in [1], in test [2], in [8], in [3], in test [4] and in test [6] was “inactive” each time. The Potency result in test [7] was “inactive”. In test [5], the outcome was inactive.
Regarding `CC(C)(C)NC(=O)[C@H]1CC[C@H]2[C@@H]3CC[C@H]4NC(=O)C=C[C@]4(C)[C@H]3CC[C@]12C`, the Potency result in test [1], in test [2], in [3], in [4], in test [9] and in test [6] was “inactive” each time. The Potency entry in test [7] was “inactive”. The compound was classed as inactive in test [5].
For `CC(C(=O)O)c1cccc(C(=O)c2ccccc2)c1` (stereo not drawn), the Potency result in test [1], in [2], in test [3], in test [4], in [9] and in test [6] was “inactive” in each case. In addition, the Potency result in test [7] is “inactive”. For the same compound, the compound was called inactive in [5].
In the case of `O=C=Nc1ccc(Cc2ccc(N=C=O)cc2)cc1`, the Potency entry in test [1], in test [2], in test [4], in test [9], in test [6] and in test [7] was “inactive” throughout. Besides, the compound was called inactive in [5].
Regarding `Cc1cccc([N+](=O)[O-])c1C`, the Potency result in test [1], in [2], in [8], in [3], in test [4] and in [9] was “inactive” throughout. Besides, the Potency result in [6] and in [7] was “inactive” in each case. The result in test [5] was inactive.
For the compound `O=CCCCC=O`, the Potency entry in test [1], in [2], in test [3], in test [4], in test [9] and in test [6] was “inactive” throughout. Moreover, the Potency result in [7] was “inactive”. Further, the result in test [5] was inactive.
On to `CC1=CCC(C(C)(C)O)CC1` (stereo not drawn), for which the Potency entry in test [1], in [2], in [8], in test [3], in test [4] and in test [6] was “inactive” each time. For the same compound, in test [7], the Potency entry was “inactive”. Further, the outcome in test [5] was inactive.
Consider `c1ccc2c(c1)Oc1ccccc1S2`, for which the Potency entry in [1], in [2], in test [3], in [4], in [6] and in test [7] was “inactive” each time.
Turning to `CC(=O)Oc1ccccc1C(=O)Nc1ncc([N+](=O)[O-])s1`, the Potency is 16800 nM (active) in [1]; 11.1 µM (active) and 11.9 µM (active) in test [2]; 197 nM (active) and 473 nM (active) in test [4]; 22.1 µM (active) and 26.6 µM (active) in test [9]; 24.8 µM (active) and 26.6 µM (active) in test [6]. In addition, the Potency entry in [3] and in test [7] was “inactive” throughout.
Regarding `Brc1cc(Oc2cc(Br)c(Br)c(Br)c2Br)c(Br)c(Br)c1Br`, the Potency result in test [1], in [2], in test [4], in test [9], in test [6] and in test [7] was “inactive” each time. Besides, the compound was classed as inactive in test [5].
Take `CC(C)OB(OC(C)C)OC(C)C`: the Potency result in test [1], in test [2], in test [3], in test [4], in [6] and in test [7] was “inactive” in each case.
As for `CC(C)Oc1ccc2c(=O)c(-c3ccccc3)coc2c1`, the Potency result in test [1], in test [2], in [10] and in test [6] was “inactive” in each case. In [4], the Potency is 2.37 µM (active). In addition, in test [5], the outcome was inactive.
With `CCCCOCCOCCOCCO`, the Potency result in test [1], in [2], in [3], in [4], in test [9] and in [6] was “inactive” throughout. Moreover, the Potency entry in [7] is “inactive”. Also, the result in test [5] was inactive.
On to `O=[N+]([O-])c1ccc2c(c1)Cc1ccccc1-2`, for which the Potency result in [1], in [2], in [3], in [4], in test [9] and in test [6] was “inactive” in each case. The Potency entry in test [7] is “inactive”. The call in test [5] was inactive.
Take `Cc1cccc(N(C)C(=S)Oc2ccc3ccccc3c2)c1`: the Potency entry in test [1], in test [2], in test [3], in test [10], in [4] and in [6] was “inactive” in each case. For the same compound, the Potency result in [7] was “inactive”.
With `CCC(C)(O)CCCC(C)C` (stereo not drawn), the Potency result in test [1], in [2], in [3], in [4], in test [9] and in [6] was “inactive” throughout. Besides, the Potency entry in test [7] is “inactive”.
As to `COC(=O)Nc1nc2ccc(S(=O)c3ccccc3)cc2[nH]1` (stereo not drawn), the Potency result in test [1], in test [2], in [3], in test [4] and in test [7] was “inactive” throughout. Further, the Potency result in [6] was “inactive and 11.9 µM (active)”.
Regarding `S=C(NC1CCCCC1)NC1CCCCC1`, the Potency result in test [1], in test [2], in test [4] and in test [9] was “inactive” throughout. For the same compound, the Potency was 53.4 µM (active) and 48.6 µM (active) in test [3]; “inactive and 30.6 µM (active)” in test [6]. Moreover, the outcome in [5] was inactive.
Turning to `Cc1ccc(C)c(O)c1C`, the Potency entry in test [1], in test [2], in [8], in test [3], in test [4] and in test [9] was “inactive” each time. In addition, the Potency result in [6] and in test [7] was “inactive” throughout. In addition, the compound was called inactive in test [5].
`C=CC(C)(CCC=C(C)C)OC(C)=O` (stereo not drawn): the Potency result in test [1], in [2], in test [3], in test [4], in test [6] and in [7] was “inactive” each time. For the same compound, the result in test [5] was inactive.
For the compound `CCCCOCCOCCO`, the Potency result in test [1], in test [2], in test [3], in [4], in [9] and in test [6] was “inactive” each time. Besides, the Potency entry in test [7] is “inactive”. Moreover, the outcome in test [5] was inactive.
With `COc1cc([C@@H]2c3cc4c(cc3[C@H](O)[C@H]3COC(=O)[C@H]23)OCO4)cc(OC)c1OC`, the Potency result in test [1], in test [2], in test [8], in test [4], in [9] and in test [7] was “inactive” throughout. Also, in [5], the compound was classed as inactive. Moreover, the Potency in [6] is 106 nM (active).
For `O=C(OCc1ccccc1)c1ccccc1O`, the Potency result in [1], in test [2], in [3], in [9], in test [6] and in test [7] was “inactive” each time. The Potency in test [4] is 24.2 µM (active) and 24.3 µM (active). In addition, the call in test [5] was inactive.
